Results published in paper PMC4336329 (PLoS ONE, 2015).
The campaign covered roughly 310,000 compounds. About 14,000 (4.5%) showed an effect of 50% or more. Effects have a minus sign here. The entries come from a sample that favours strong results as a whole.

target: human ether-à-go-go-related gene (hERG) potassium channel (human, UniProt Q12809); assay: primary screen, population patch clamp on CHO cells stably expressing hERG; higher = less effect of the substance
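Note: peak tail current of the secondary pulse compared with the same well before compound.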

Chain of human ether-à-go-go-related gene (hERG) potassium channel (Q12809 whole entry, looked up): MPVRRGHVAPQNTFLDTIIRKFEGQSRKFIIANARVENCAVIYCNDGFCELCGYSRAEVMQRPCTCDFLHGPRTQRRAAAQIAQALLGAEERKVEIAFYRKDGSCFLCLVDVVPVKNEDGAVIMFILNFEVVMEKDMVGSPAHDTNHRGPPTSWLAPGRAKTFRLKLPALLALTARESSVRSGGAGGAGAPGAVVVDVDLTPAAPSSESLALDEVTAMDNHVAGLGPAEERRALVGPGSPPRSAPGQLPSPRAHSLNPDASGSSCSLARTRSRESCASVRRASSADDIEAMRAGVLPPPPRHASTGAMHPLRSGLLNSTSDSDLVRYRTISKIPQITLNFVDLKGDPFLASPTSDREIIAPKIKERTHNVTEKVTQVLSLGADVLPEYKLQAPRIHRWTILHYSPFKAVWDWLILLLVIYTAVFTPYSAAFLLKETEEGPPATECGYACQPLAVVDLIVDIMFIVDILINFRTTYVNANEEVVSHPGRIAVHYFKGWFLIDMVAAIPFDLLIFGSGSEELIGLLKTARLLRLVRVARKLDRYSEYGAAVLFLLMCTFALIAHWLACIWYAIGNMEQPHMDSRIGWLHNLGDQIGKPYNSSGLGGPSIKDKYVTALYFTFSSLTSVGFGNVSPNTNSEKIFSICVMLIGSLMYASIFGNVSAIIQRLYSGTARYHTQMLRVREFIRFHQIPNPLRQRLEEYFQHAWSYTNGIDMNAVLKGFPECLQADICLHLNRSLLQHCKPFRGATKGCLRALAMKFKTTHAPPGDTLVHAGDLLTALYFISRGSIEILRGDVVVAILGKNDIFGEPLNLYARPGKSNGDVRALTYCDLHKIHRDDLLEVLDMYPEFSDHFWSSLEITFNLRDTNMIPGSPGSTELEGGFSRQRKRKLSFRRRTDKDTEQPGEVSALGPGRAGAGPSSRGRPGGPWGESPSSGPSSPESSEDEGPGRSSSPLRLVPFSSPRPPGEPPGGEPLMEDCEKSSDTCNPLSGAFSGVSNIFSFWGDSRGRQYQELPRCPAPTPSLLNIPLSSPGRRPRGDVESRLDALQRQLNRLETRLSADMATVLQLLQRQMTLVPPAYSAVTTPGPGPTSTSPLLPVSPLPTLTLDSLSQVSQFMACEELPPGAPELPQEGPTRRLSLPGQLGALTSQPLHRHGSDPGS

Structure (SMILES) | hERG current change (%, negative = inhibition) at 10uM [%]
COC(=O)CCC(=O)OC1(C)C(=O)C=C2C=C(C3CC3)N(CCCCO)C=C2C1=O (stereo not shown) | 4.26
CCCCC(CC)C(=O)Nc1ccc(C#N)cc1 (stereo not shown) | -52.5
O=C(Cc1ncc(C(F)(F)F)cc1Cl)N1CCN(c2cccc(Cl)c2)CC1 | -60.6
O=[N+]([O-])c1ccc2c(c1)nc1n2CCN(c2ccccc2)C1 | -26.1
COc1ccc(OC)c2nc(-c3ccc4c(c3)OCO4)ccc12 | 10.4
O=C(NCCc1ccc(F)cc1)c1ccc2c(=O)n3c(nc2c1)CCC3 | -45.7
C=CCNC(=O)/C(C#N)=C/c1c(N2CCCCCC2)nc2ccccn2c1=O | -59.6
COc1ccc2c(c1OC)CN(C)CCc1cc3c(cc1C(=O)C2)OCO3 | -81
Cc1cc(OCC(=O)NCc2ccncc2)c2c3c(c(=O)oc2c1)CCC3 | -10.3
COC(=O)C1=C(C(=O)OC)[C@@H]2N(C)c3ccccc3[C@@]23C[C@@H](C(=O)OC)N=C3N1 | -2.81
CC(=O)Oc1cccc(N2C(=O)C3C4C=CC(CC4)C3C2=O)c1 (stereo not shown) | 16.1
N#CC1=C(N)OC2=C(C(=O)CCC2)C12CCN(C(=O)OCc1ccccc1)CC2 | -55.9
COc1ccccc1N1CCN(CCOc2c(OC)cccc2OC)CC1.Cl | -34.6
Cn1nc(C(=O)NCc2cccc(Cl)c2)c2c1-c1ccccc1S(=O)(=O)C2 | 9.4
CC(=O)NC1=NN(C(C)=O)C(C)(c2ccco2)S1 (stereo not shown) | 14.6
O=c1oc2cc(O)c(Cl)cc2c2ccccc12 | 3.98
CCOc1cccc(N(C(=O)c2ccco2)C(C(=O)NC2CCCC2)c2cccnc2)c1 (stereo not shown) | 0.854
CC(C)CN(CC(C)C)C(=O)CN1c2cccc3cccc(c23)S1(=O)=O | 18.1
Cc1ccc(S(=O)(=O)N2CCOCC2)cc1NC(=O)c1cc([N+](=O)[O-])ccc1N1CCOCC1 | -67.7
CCCn1c(C)cs/c1=N\C(=S)Nc1ccccc1 | 12.8
Cc1onc(-c2ccccc2)c1NC(=O)N(CCC(=O)O)Cc1ccccc1 | 2.16
CCOc1ccc2ncc(C(=O)c3ccc(OC)cc3)c(N3CCN(CC)CC3)c2c1 | -74.5
COc1cccc(CN2CC(C(=O)NCc3ccc(C)c(F)c3)CCC2=O)c1 (stereo not shown) | -40.8
CCN(CC)CCNCc1cc(Cl)c(OCC(=O)Nc2ccccc2)c(OC)c1.Cl | -62.5
O=C(CN1C(=O)c2cccnc2Oc2ccc(Cl)cc21)NC1CCCCC1 | -13.1
CCOc1ccc(NC(=O)CN2CCN(CC(=O)Nc3ccc(F)cc3)CC2)cc1 | -77.2
COc1cccc(CC2(CO)CCN(Cc3ccc(NC(C)=O)cc3)CC2)c1 | -50.7
CC1CCN(S(=O)(=O)c2ccc(NC(=O)CN3CCCCCC3)cc2)CC1 | -31.2

Structure (SMILES) | hERG current change (%, negative = inhibition) at 10uM [%]
CCn1cc(CNC(=O)c2ccc3nc(Cc4ccc(OC)cc4)oc3c2)cn1 | 6.8
CNc1nnc(-c2ccc(N(C)C)cc2)s1 | 8.65
COC(=O)c1ccccc1N/C=C/C(=O)c1ccc(Br)cc1 | 16.1
CC(=O)Nc1ccc(S(=O)(=O)Nc2cc(-c3ccccc3)nn2C)cc1 | 18.5
Cc1ccc(C(CNC(=O)Nc2ccccc2)N2CCN(C)CC2)cc1 (stereo not shown) | -28.9
O=C(OCc1ccc(F)cc1)c1cc(S(=O)(=O)N2CCCCC2)ccc1N1CCOCC1 | 2.16
CCC1(C)Cc2c(sc3nc(NN)n(C)c(=O)c23)CO1 (stereo not shown) | 13.4
C[C@H]1CN=C(N(C)C)N1CCCCc1ccccc1 | -25.5
CN1CCN(S(=O)(=O)c2ccc(N(C)CC(=O)Nc3ccc(F)cc3)nc2)CC1 | -4.31
CCN(CC(=O)Nc1ccc(OC)cc1)CC(=O)Nc1ccc(Br)cc1F | -67.4
COc1ccc(C(c2c(NC(=O)c3ccco3)sc(C)c2C)N2CCOCC2)cc1OC (stereo not shown) | -15
Cc1ccc(C2c3[nH]c4ccccc4c3C[C@H]3C(=O)N(c4ccccc4C(=O)N4CCC[C@@H]4C(=O)O)C(=O)N23)cc1 (stereo partly shown) | -0.654
CCN1CCCC1CNC(=O)C(=O)NC1CC1 (stereo not shown) | 10.3
Cc1nc2cc(NC(=O)c3ccc(Br)s3)ccc2s1 | 20
CC(NC(=O)c1cc([N+](=O)[O-])cc([N+](=O)[O-])c1)c1ccc(-n2ccnc2)cc1 (stereo not shown) | -73.5
O=C(Cn1cnc([N+](=O)[O-])c1)Nc1ccccc1C(F)(F)F | -14.3
COc1cc(CNCCc2c[nH]c3ccccc23)ccc1OCc1ccc(F)cc1.Cl | -48.4
O=C(NCCCN1CCCCC1)c1ccc2c(c1)NC(=O)c1ccccc1S2 | -13.7
Nc1ncnc2c1ncn2C1OC(CO)C(O)C1O (stereo not shown) | 35.7
Cc1ncc([N+](=O)[O-])n1CCOC(=O)Nc1ccc(Cl)c(Cl)c1 | 1.07
Oc1ccccc1C(=S)N1CCN(C(=S)c2ccccc2O)CC1 | 18.4
CC(C)CCN(C(=O)CNC(=O)c1cccs1)C(C(=O)NC1CCCCC1)c1cccnc1 (stereo not shown) | -36.4
COc1cc(NC(=O)COC(=O)CNC(=O)c2ccc(C)s2)cc(OC)c1 | 4.76
C/C(=N/NC(=O)c1ccc2c(c1)OCO2)c1cccc([N+](=O)[O-])c1 | -10.1
CC1CCCN(C(=O)COc2ccc(-c3ccccc3)cc2)C1 (stereo not shown) | -35.5
O=C1NCC(COc2ccc(Cl)cc2)O1 (stereo not shown) | 48.4
Cc1onc(-c2ccccc2)c1C(=O)Nc1sccc1C#N | 7.27
